Measured values: PubChem BioAssay AID1159580 (chemical genetic matrix, 2015)
In all, about 5,500 compounds went through this assay and about 2,000 (36%) were called active. Another 18% or so got no clear call; they are omitted. No stated cut-off is given here; in the data, active means normalized growth mostly below about 0.91 (no sharp cut-off); inconclusive means no clear call, values can overlap the other calls; inactive means mostly above about 0.92. Some of the results follow.

Assay: chemical genetic growth profiling, strain panel (AID 1159580);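 further: tested at 20 µM; growth read once vehicle control cultures reached saturation at 30 °C; 1 = growth at the plate median or of vehicle wells; lower values mean less growth of the strain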
Conditions: growth OD

Measured: normalized growth

NCC(=O)CCC(=O)O
inactive: S. cerevisiae deletion strains, locus YJR075W, strain HOC1, hits give low values 1.02 | S. cerevisiae deletion strains, locus YKL009W, strain mrt4, hits give low values 1.07 | S. cerevisiae deletion strains, locus YKL068W, hits give low values 0.995 | S. cerevisiae deletion strains, locus YKL085W, strain MDH1 (second series), hits give low values 0.997 | S. cerevisiae deletion strains, locus YKL085W, strain MDH1, hits give low values 0.997 | S. cerevisiae deletion strains, locus YKL160W, strain elf1, hits give low values 0.98 | S. cerevisiae deletion strains, locus YKL190W, strain CNB1, hits give low values 1.01 | S. cerevisiae deletion strains, locus YKR001C, strain vps1, hits give low values 0.982 | S. cerevisiae deletion strains, locus YKR026C, strain gcn3, hits give low values 0.981 | S. cerevisiae deletion strains, locus YKR091W, strain srl3, hits give low values 0.981 | S. cerevisiae deletion strains, locus YLL001W, strain dnm1, hits give low values 0.93 | S. cerevisiae deletion strains, locus YLL026W, hits give low values 0.982 | S. cerevisiae deletion strains, locus YLL041C, strain sdh2, hits give low values 0.987 | S. cerevisiae deletion strains, locus YLR027C, strain aat2, hits give low values 0.98 | S. cerevisiae deletion strains, locus YLR039C, strain RIC1, hits give low values 1.03 | S. cerevisiae deletion strains, locus YLR058C, strain SHM2, hits give low values 1.01 | S. cerevisiae deletion strains, locus YLR102C, strain apc9, hits give low values 0.983 | S. cerevisiae deletion strains, locus YLR113W, strain HOG1, hits give low values 1.03 | S. cerevisiae deletion strains, locus YLR221C, strain rsa3, hits give low values 1.03 | S. cerevisiae deletion strains, locus YLR258W, strain gsy2, hits give low values 0.994 | S. cerevisiae deletion strains, locus YLR262C, strain YPT6 (second series), hits give low values 0.958 | S. cerevisiae deletion strains, locus YLR262C, strain YPT6, hits give low values 1.05 | S. cerevisiae deletion strains, locus YLR268W, strain sec22, hits give low values 0.953 | S. cerevisiae deletion strains, locus YLR320W, strain mms22, hits give low values 0.976 | S. cerevisiae deletion strains, locus YLR330W, strain CHS5, hits give low values 1.01 | S. cerevisiae deletion strains, locus YLR342W, strain FKS1 (second series), hits give low values 1.03 | S. cerevisiae deletion strains, locus YLR342W, strain FKS1, hits give low values 0.959 | S. cerevisiae deletion strains, locus YLR357W, strain rsc2, hits give low values 0.954 | S. cerevisiae deletion strains, locus YLR370C, strain arc18, hits give low values 1.01 | S. cerevisiae deletion strains, locus YLR371W, strain rom2, hits give low values 0.988 | S. cerevisiae deletion strains, locus YLR384C, strain iki3, hits give low values 0.997 | S. cerevisiae deletion strains, locus YLR418C, strain cdc73, hits give low values 0.994 | S. cerevisiae deletion strains, locus YML016C, strain PPZ1, hits give low values 1.01 | S. cerevisiae deletion strains, locus YML032C, strain rad52, hits give low values 0.981 | S. cerevisiae deletion strains, locus YML120C, strain ndi1, hits give low values 0.983 | S. cerevisiae deletion strains, locus YML124C, strain tub3, hits give low values 0.997 | S. cerevisiae deletion strains, locus YMR058W, strain fet3, hits give low values 0.984 | S. cerevisiae deletion strains, locus YMR078C, strain ctf18, hits give low values 0.991 | S. cerevisiae deletion strains, locus YMR125W, strain sto1, hits give low values 0.977 | S. cerevisiae deletion strains, locus YMR129W, hits give low values 0.99 | S. cerevisiae deletion strains, locus YMR205C, strain PFK2, hits give low values 0.976 | S. cerevisiae deletion strains, locus YMR223W, strain ubp8, hits give low values 0.998 | S. cerevisiae deletion strains, locus YMR231W, strain pep5, hits give low values 0.972 | S. cerevisiae deletion strains, locus YMR263W, strain SAP30, hits give low values 1.01 | S. cerevisiae deletion strains, locus YMR307W, strain GAS1, hits give low values 1.05 | S. cerevisiae deletion strains, locus YNL067W, strain RPL9B, hits give low values 0.997 | S. cerevisiae deletion strains, locus YNL071W, strain lat1, hits give low values 0.995 | S. cerevisiae deletion strains, locus YNL128W, strain TEP1, hits give low values 1.02 | S. cerevisiae deletion strains, locus YNL153C, strain GIM3, hits give low values 1 | S. cerevisiae deletion strains, locus YNL183C, strain NPR1, hits give low values 0.986 | S. cerevisiae deletion strains, locus YNL209W, strain ssb2, hits give low values 0.997 | S. cerevisiae deletion strains, locus YNL233W, strain BNI4, hits give low values 1.02 | S. cerevisiae deletion strains, locus YNL248C, strain rpa49, hits give low values 1 | S. cerevisiae deletion strains, locus YNL250W, strain rad50, hits give low values 0.993 | S. cerevisiae deletion strains, locus YNL271C, strain bni1, hits give low values 0.98 | S. cerevisiae deletion strains, locus YNL298W, strain CLA4, hits give low values 0.984 | S. cerevisiae deletion strains, locus YNL307C, strain MCK1, hits give low values 1 | S. cerevisiae deletion strains, locus YNL322C, strain KRE1 (second series), hits give low values 0.964 | S. cerevisiae deletion strains, locus YNL322C, strain KRE1, hits give low values 1.02 | S. cerevisiae deletion strains, locus YNR049C, strain mso1, hits give low values 0.981 | S. cerevisiae deletion strains, locus YNR052C, strain pop2, hits give low values 0.988 | S. cerevisiae deletion strains, locus YOL006C, strain TOP1, hits give low values 0.983 | S. cerevisiae deletion strains, locus YOL012C, strain htz1 0.968 | S. cerevisiae deletion strains, locus YOL147C, strain pex11, hits give low values 0.993 | S. cerevisiae deletion strains, locus YOR001W, strain rrp6, hits give low values 0.994 | S. cerevisiae deletion strains, locus YOR061W, strain CKA2, hits give low values 1.01 | S. cerevisiae deletion strains, locus YOR069W, strain VPS5, hits give low values 1.01 | S. cerevisiae deletion strains, locus YOR070C, strain gyp1, hits give low values 0.989 | S. cerevisiae deletion strains, locus YOR080W, strain dia2, hits give low values 0.976 | S. cerevisiae deletion strains, locus YOR083W, strain WHI5, hits give low values 0.954 | S. cerevisiae deletion strains, locus YOR106W, strain vam3, hits give low values 0.956 | S. cerevisiae deletion strains, locus YOR136W, strain idh2, hits give low values 0.992 | S. cerevisiae deletion strains, locus YOR144C, strain elg1, hits give low values 0.986 | S. cerevisiae deletion strains, locus YOR184W, strain ser1, hits give low values 0.976 | S. cerevisiae deletion strains, locus YOR231W, strain MKK1, hits give low values 1.04 | S. cerevisiae deletion strains, locus YOR265W, strain rbl2, hits give low values 0.988 | S. cerevisiae deletion strains, locus YOR270C, strain vph1, hits give low values 1.01 | S. cerevisiae deletion strains, locus YOR290C, strain snf2, hits give low values 1.01 | S. cerevisiae deletion strains, locus YOR316C, strain cot1, hits give low values 0.989 | S. cerevisiae deletion strains, locus YPL051W, strain arl3, hits give low values 0.997 | S. cerevisiae deletion strains, locus YPL055C, strain LGE1, hits give low values 1.03 | S. cerevisiae deletion strains, locus YPL078C, strain atp4, hits give low values 0.948 | S. cerevisiae deletion strains, locus YPL106C, strain sse1, hits give low values 0.998 | S. cerevisiae deletion strains, locus YPL240C, strain hsp82, hits give low values 0.985 | S. cerevisiae deletion strains, locus YPL241C, strain CIN2, hits give low values 1 | S. cerevisiae deletion strains, locus YPL256C, strain CLN2, hits give low values 1.03 | S. cerevisiae deletion strains, locus YPR119W, strain clb2, hits give low values 0.983 | S. cerevisiae deletion strains, locus YPR141C, strain kar3, hits give low values 0.993 | S. cerevisiae deletion strains, locus YPR163C, strain tif3, hits give low values 0.981 | S. cerevisiae deletion strains, locus YPR167C, strain met16, hits give low values 0.986 | S. cerevisiae deletion strains, strain wtn01, hits give low values 0.99 | S. cerevisiae strains, strain wild type, hits give low values 1.01
